Bioassay records as filed in PubChem BioAssay.
The sample as a whole holds a higher share of hits than the screen did.
HT1080 IDH1KD tx: kills HT-1080 cells with IDH1 knockdown. HT-1080 IDH1 knockdown viability, ATP luminescence, 48 h. 360,000 compounds, 2% hits. Potency, µM (top dose mostly 46.1 µM), for the others: top-dose activity, negative = toxicity, most hits filed as cytotoxic. AID 686971;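 further: potency means the concentration at half of the fitted maximal effect; 0% = DMSO wells and -100% = cell-free medium wells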
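HT-1080-IDH1KD cells (IDH1 knocked down), 750/well in RPMI with 5% FBS, treated with compound 48 h at 37 degrees C. Viability by CellTiter-Glo luminescence, normalised to DMSO and no-cell wells; concentration-response curves classed.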
12-LOX inh: blocks human arachidonate 12S-lipoxygenase; P18054; 580,000 compounds, 1.1% hits; purified 12hLO, xylenol orange hydroperoxide absorbance; Potency, µM (top dose mostly 108 µM), for the others: at the highest dose activity change, negative = inhibition, usual class: inhibitors; further: potency means the concentration at half of the fitted maximal effect
Target sequence (P18054 whole entry, looked up): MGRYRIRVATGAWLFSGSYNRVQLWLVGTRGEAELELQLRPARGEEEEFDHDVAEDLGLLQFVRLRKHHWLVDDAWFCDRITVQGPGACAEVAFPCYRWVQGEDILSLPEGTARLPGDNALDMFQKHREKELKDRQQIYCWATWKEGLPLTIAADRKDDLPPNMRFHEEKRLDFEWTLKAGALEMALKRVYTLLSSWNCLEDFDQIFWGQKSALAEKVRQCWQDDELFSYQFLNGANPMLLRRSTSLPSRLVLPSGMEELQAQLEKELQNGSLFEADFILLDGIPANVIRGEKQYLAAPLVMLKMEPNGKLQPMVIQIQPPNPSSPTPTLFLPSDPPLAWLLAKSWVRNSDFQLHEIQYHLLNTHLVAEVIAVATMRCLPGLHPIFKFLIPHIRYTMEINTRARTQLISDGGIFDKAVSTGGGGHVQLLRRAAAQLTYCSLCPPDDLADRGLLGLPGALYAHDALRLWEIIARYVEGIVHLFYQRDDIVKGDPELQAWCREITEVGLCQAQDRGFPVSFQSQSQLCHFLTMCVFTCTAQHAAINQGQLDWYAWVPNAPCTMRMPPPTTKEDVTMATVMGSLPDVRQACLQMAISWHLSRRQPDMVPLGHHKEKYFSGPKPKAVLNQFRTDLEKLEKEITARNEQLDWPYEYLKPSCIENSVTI
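Purified human 12hLO (150 nM final) in 25 mM Hepes, 0.01% Triton X-100, pH 7.0 was preincubated 15 min at room temperature with compound. Then 40 uM arachidonic acid was added, 30 min. Hydroperoxide was read by Fe-XO absorbance ratio 573/405 nm.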
IL1B secr inh: inhibitors of inflammasome signaling (IL-1 beta secretion) | AID 743279 | 360,000 compounds, 4.7% hits | THP-1 LPS/ATP IL-1B secretion, AlphaLISA, 16 h; stronger effect = lower value | activity change, % at 57.5 µM; in the data active means activity change below about -50%; inconclusive means mostly about -30% to -49%
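THP-1 cells pretreated 1 hr with compounds (up to 57.5 uM final), then stimulated with LPS (250 ng/mL final) plus ATP (1.25 mM final); secreted IL-1B measured by AlphaLISA after 16 hr, decreased signal indicating inhibition.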
DT40 TDP1 no CPT: qHTS for Inhibitors of human tyrosyl-DNA phosphodiesterase 1 (TDP1): qHTS in cells in absence of CPT; 420,000 compounds, 15% hits; DT40 Tdp1-/- hTDP1 cells, no CPT, ATP luminescence, 48 h; Potency, µM (doses to about 46.2 µM), without a hit: at the highest dose activity change, negative = growth inhibition, usual class: inhibitors; further: potency means the concentration at half of the fitted maximal effect; nearly all actives have a fitted effect of over 55% in size
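Camptothecin absent (DMSO only). Human TDP1-complemented DT40 knockout cells, 400 cells/well, 37 °C for minimum 48 hr; ATP measured via CellTiter-Glo, 30 min dark incubation, luminescence.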
TDP1 cell CPT: DT40-hTDP1 cell growth loss with CPT | 420,000 compounds, 12% hits | Potency, µM (highest dose often 46.2 µM), for the others: at the top dose activity change, negative = growth inhibition, usual class: inhibitors | chicken DT40 Tdp1-/-;hTDP1 cells + 20 nM CPT, ATP luminescence, 48 h; further: potency means the concentration at half of the fitted maximal effect; nearly all actives have a fitted effect of over 55% in size
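Chicken DT40 Tdp1-/- cells stably complemented with human TDP1 were seeded at 400 cells/well in medium containing 20 nM camptothecin, exposed to pin-transferred compounds, and grown at 37 °C for at least 48 hr. Viability was read as ATP luminescence.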
HT1080NT lethal: kills 2HG-producing HT-1080-NT fibrosarcoma cells | HT-1080-NT fibrosarcoma viability, CellTiter-Glo ATP luminescence, 48 h | Potency, µM (doses to about 46.1 µM), for inactives: at the top dose activity, negative = less viability, actives largely listed as cytotoxic | 360,000 compounds, 1.6% hits | AID 686970;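 further: NT is the 2HG producing partner of a matched IDH1 knockdown line; potency means the concentration at half of the fitted maximal effect; 0% = DMSO-treated cells and -100% = media-only wells without cells; nearly all actives have a fitted effect of over 55% in size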
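Read-out is CellTiter-Glo luminescence after 10 minutes at room temperature, following 48 hours' compound treatment of HT-1080-NT cells (750 cells/well, RPMI, 5% FBS, 37 degrees C).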
Starred values were filed as active, the others as inactive; ? = inconclusive; . = no result given; ! = repeats disagree; [ ] = remark or other dose. Unless noted, the call rests on the fitted dose curve; in most records, active means well fitted curve in the direction sought with a large enough effect; inconclusive means small, poorly fitted or top-dose-only effect, or another doubt; inactive means no such curve, though single readings can be large; an effect the other way counts as inactive or inconclusive. Unless noted, on the % scale 0 is the no-effect control and ±100 the full control effect.

SMILES	HT1080 IDH1KD tx	12-LOX inh	IL1B secr inh	DT40 TDP1 no CPT	TDP1 cell CPT	HT1080NT lethal
COc1ccccc1-c1cc(C(=O)NCCc2ccccc2)no1	?	-17%	14	15µM*	13µM*	-23%
COc1cc(C)ccc1OC(=O)C(C)Oc1ccc(Br)cc1 (centres undefined)	.	17%	.	.	.	.
CCOC(=O)N1CCN(c2ccc(S(=O)(=O)N(Cc3ccccc3)Cc3ccccc3)cn2)CC1	-7%	-12%	-17	13µM*	13µM*	-5%
CCOC(=O)c1c(-c2ccc(OC)cc2)csc1/N=C/C1C(=O)CCCC1=O	18µM*	8%	-18	?	-22%	?
CCC(C(=O)Nc1cc(OC)ccc1OC)n1nc(-c2ccccc2)c2c(c1=O)CCCC2 (centres undefined)	.	-16%	.	18µM*	16µM*	.
Cc1ccc(C)c(N2CCN(C(=O)c3cnn(-c4ccccc4Cl)c3C3CCN(C(=O)OC(C)(C)C)CC3)CC2)c1	.	-23%	.	13µM*	13µM*	.
CCc1nc2c(OCc3ccc(F)cc3)cccn2c1N(C)C(=O)COc1ccccc1	?	12%	0	?	21µM*	?
CN(C)c1ccc(C2CC(c3cccc(NS(C)(=O)=O)c3)=NN2C(=O)c2ccccc2)cc1 (centres undefined)	-18%	28µM*	-58*	?	-26%	-27%
Cc1ccc(C)c(N(C(=O)CNC(=O)c2ccco2)C(C(=O)NCC2CCCO2)c2ccccc2)c1 (centres undefined)	-5%	14%	-11	-20%	?	-2%
c1ccc(OCc2nnc3sc(-c4ccccc4)nn23)cc1	.	8.9µM*	.	.	.	.
O=C(NNc1ccccc1)C(=O)NNS(=O)(=O)c1ccc([N+](=O)[O-])cc1	5.8µM*	?	11	5%	2%	2.1µM*
COC(=O)c1ccc2c(=O)n(CCCCCC(=O)N3CCN(c4ccc(F)cc4)CC3)c(=O)[nH]c2c1	20%	5%	28	12µM*	16µM*	9%
C/C(=N\NC(=O)c1ccc(O)cc1)c1cccc(NC(=O)c2ccccc2C)c1	-7%	-5%	-7	23µM*	?	1%
FC(F)(F)c1ccccc1/C=N/NC(=S)NCc1ccccc1	.	40µM*	.	.	.	.
C=CC[C@@H](CC(=O)NCCO)C(=O)NC[C@H](OC(=O)[C@@H](CC=C)Cc1ccc(F)cc1)c1ccccc1	-11%	-2%	-15	12µM*	15µM*	-29%
Cc1ccc(Cn2c(C(C)NC(=O)c3ccccc3)nc3ccccc32)cc1 (centres undefined)	.	?	.	6.5µM*	?	.
O=C(NCC(c1cccnc1)N1CCc2ccccc2C1)C(=O)Nc1ccccc1 (centres undefined)	.	6%	.	?	21µM*	.
O=C(O)/C(=C\c1cccs1)c1ccccc1	16%	?	-3	-8%	7%	-4%
COc1ccc(F)cc1Nc1cnc2ccc(N(C)C)nn12	.	-2%[176 µM]	.	.	.	.
CC1(C(=O)Nc2ccc(Cl)c(Cl)c2)CCN1C(=O)CC1CCCC1 (centres undefined)	12%	-2%	-7	?	26µM*	16%
Nc1nonc1C(=O)N/N=C/c1ccc(-c2cccc([N+](=O)[O-])c2)o1	-4%	-22%	19	?	-23%	1%
COc1ccc(O)c(C(=O)c2cnn(-c3ccc(Cl)cc3)c2)c1	-14%	-27%	-19	-8%	2%	-2%
O=C(NCc1ccccc1)c1ccc(N2CCC3(CC2)CC(c2ccc(Cl)cc2)=NO3)c([N+](=O)[O-])c1	-1%	12%	?	?	6.5µM*	-4%
Fc1ccc(-c2nnc(SCc3ncc(-c4ccccc4)o3)n2CC2CCCO2)cc1 (centres undefined)	2%	?	?	?	-15%	7%
O=C(CC1(O)C(=O)N(CN2CCOCC2)c2ccccc21)c1ccc(F)cc1 (centres undefined)	.	25%	.	.	.	.
SMILES	HT1080 IDH1KD tx	12-LOX inh	IL1B secr inh	DT40 TDP1 no CPT	TDP1 cell CPT	HT1080NT lethal
Cc1ccc(CN2CCc3oc(C)c(C(=O)NC4CCCC4)c3C2)cc1	.	25µM*	.	.	.	.
C#CCn1c(S(=O)(=O)Cc2ccc(F)cc2)nc(-c2ccccc2)c1-c1ccccc1	1.4µM*	-4%	?	10µM*	15µM*	?
CCOC(=O)c1c(C)n(-c2ccccc2)c2ccc(OC(=O)c3ccccc3NC(=O)C(C)C)cc12	.	-11%	.	18µM*	?	.
Cc1ccc(C)c(S(=O)(=O)N2CCCCC2CCNC(=O)C(=O)NCc2ccccc2)c1 (centres undefined)	?	-14%	-19	18µM*	23µM*	?
COc1ccc(NC(=O)c2cc(-c3ccccc3Cl)on2)cc1	1%	-3%	-5	?	-3%	0%
COc1ccc(-c2cc(=O)oc3cc(O)ccc23)cc1	?	-4%	17	7.3µM*	?	-25%
CC(C)Sc1nc(N(CCO)CCO)c2sc3c(c2n1)COC(C)(C)C3	.	9%	.	.	.	.
Cc1ccc(S(=O)(=O)N2CCN(CCNC(=O)C(=O)Nc3ccc(F)cc3)CC2)cc1	?	18%	-15	?	1%	?
c1ccc(CN2CCC[C@H]2c2nc(-c3ccc(OC4CCCCC4)nc3)no2)nc1	.	65%[176 µM]	.	.	.	.
COC(=O)c1sc(NC(=O)C2c3ccccc3Oc3ccccc32)c(C#N)c1C	.	1%	.	.	.	.
O=C(Cn1cnc(NC(=O)c2ccccc2)n1)NCc1ccccc1	.	40%	.	.	.	.
CC(=O)N1c2ccc(S(=O)(=O)N3CCC(C(=O)N4CCN(c5cccc(C(F)(F)F)c5)CC4)CC3)cc2CC1C (centres undefined)	-28%	-8%	-30	2.3µM*	8.2µM*	?
OC1(c2cccc(C(F)(F)F)c2)CCN(Cc2nc(COc3ccccc3)no2)CC1	.	30%	.	.	.	.
CN(Cc1ccccc1)C(=O)[C@@H]1CCCN1C(=O)[C@@H]1CCCN1C(=O)c1cccc2ccccc12	6%	-9%	12	18µM*	?	13%
O=C(NCCC1=CCCCC1)c1ccc2c(c1)N(Cc1ccc(F)cc1)C(=O)c1ccccc1S2(=O)=O	.	-18%	.	7.3µM*	21µM*	.
COc1ccc(CCNC(=O)CSc2nnc(-c3ccccc3)o2)cc1OC	2%	-15%	-12	-1%	-17%	-7%
COC(=O)c1ccc(N2CCN(S(=O)(=O)c3ccc4ccccc4c3)CC2)c([N+](=O)[O-])c1	-9%	-12%	-13	21µM*	16µM*	-9%
Cc1cc(Cl)ccc1OCC(=O)N(Cc1ccco1)c1c(N)n(Cc2ccccc2)c(=O)[nH]c1=O	1%	?	0	?	?	-2%
CC1CCN(CC(=O)Nc2ccc(Cl)cc2[N+](=O)[O-])CC1	19%	-6%	-6	?	?	22%
CCOc1ccc(-c2noc(-c3nnn(-c4cc(C)ccc4C)c3N)n2)cc1	.	-27%	.	.	.	.
CC(C)(C)OC(=O)N1CCC(c2c(C(=O)N3CCN(C(=O)c4ccco4)CC3)cnn2-c2ccccc2Cl)CC1	.	-5%	.	?	-27%	.
